CD11b adhes enh = increases human CD11b/CD18 adhesion to fibrinogen; K562 CD11b/CD18 adhesion to fibrinogen, ATPlite luminescence; P05107+P11215; hit rate 0.07% among 93,000; activation, % at 10 µM;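 active = 10 µM primary screen giving 50% or more activity, confirmed by 40% or more on retest at that dose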
Mac1 fbg inh = blocks human CD11b/CD18 adhesion to fibrinogen | K562 CD11b/CD18 adhesion to fibrinogen, ATPlite luminescence; Mn2+ added to activate the integrin | inhibition, % at 10 µM | P05107+P11215 | hit rate 0.54% among 93,000;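 active = primary inhibition of 50% or more at 10 µM, then 40% or more on retest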
CYP2C9 inhib = human CYP2C9 inhibition; P11712; inhibition, % at 5 µM; CYP2C9 Supersomes, luciferin-H conversion, luminescence; hit rate 20% among 96,000;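 active = blocking of liver enzyme CYP2C9 beyond about 50% at 5 µM, limit read from the data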
Target sequence (P11712 whole entry, looked up): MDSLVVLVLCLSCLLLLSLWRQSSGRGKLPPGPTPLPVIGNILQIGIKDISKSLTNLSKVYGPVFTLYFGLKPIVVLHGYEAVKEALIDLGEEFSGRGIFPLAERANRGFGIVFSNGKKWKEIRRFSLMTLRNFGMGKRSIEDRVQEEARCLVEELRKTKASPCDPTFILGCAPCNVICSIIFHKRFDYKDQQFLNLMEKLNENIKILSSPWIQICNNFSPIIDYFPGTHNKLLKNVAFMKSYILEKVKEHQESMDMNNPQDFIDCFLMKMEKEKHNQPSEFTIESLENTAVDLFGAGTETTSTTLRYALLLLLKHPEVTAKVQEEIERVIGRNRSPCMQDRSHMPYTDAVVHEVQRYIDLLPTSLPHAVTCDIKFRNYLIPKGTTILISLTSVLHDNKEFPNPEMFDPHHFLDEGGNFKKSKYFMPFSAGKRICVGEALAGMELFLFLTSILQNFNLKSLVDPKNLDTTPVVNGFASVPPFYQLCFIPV
CYP2C19 inhib = human CYP2C19 inhibition; hit rate 21% among 96,000; CYP2C19 Supersomes, luciferin-H EGE luminescence, 30 min; AID 778; inhibition, % at 5 µM; P33261;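 active = CYP2C19 inhibition above a set limit at 5 µM in the primary screen, cut at about 50% in these data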;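 note: plate controls were negative control wells for no effect and 2.5 mM tranylcypromine positive control for full effect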
CYP2C9 act = CYP2C9 (human) activation. hit rate 1.4% among 96,000. activation factor at 5 µM. recombinant CYP2C9, luciferin-H conversion, luminescence; hits give high values; factor 1 = untreated enzyme, 0 = blocked. AID 1024. P11712;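 active = activation factor of 2 or more for CYP2C9 at a 5 µM dose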;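 note: 0 = sulfaphenazole-blocked wells and 1 = vehicle-only wells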
CYP2C19 act = cytochrome P450 2C19 (human) activation; P33261; recombinant CYP2C19, luciferin-H EGE luminescence; hits give high values; 0 = fully inhibited enzyme, 1 = untreated enzyme; activation factor at 5 µM; 96,000 tested, under 10 active;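 active = activation factor of at least 2 at 5 µM in the primary screen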;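 note: 0 = wells with 2.5 mM tranylcypromine and 1 = vehicle-only wells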
Numbers without * were called inactive; . = no result given. Compounds with a hit are over-represented: about 28% of the library has one in this group of screens.

SMILES | CD11b adhes enh | Mac1 fbg inh | CYP2C9 inhib | CYP2C19 inhib | CYP2C9 act | CYP2C19 act
Cc1cc(N2CCN(Cc3ccccc3)CC2)n2nc(C)c(-c3ccccc3)c2n1 | 0.2 | 40.4 | 14.9 | 16.5 | 0.9 | 0.8
C=CCOc1cccc(C2C(C(=O)c3ccc(C)o3)=C(O)C(=O)N2CCN(C)C)c1 (stereo not drawn) | -1.3 | -9.7 | -6.9 | -4.5 | 1.1 | 1
COC(=O)c1sc(NC(=O)COc2ccccc2OC)nc1C | 9.8 | -46.3 | 67.1* | 29.8 | 0.3 | 0.7
Cc1ccc(NC(=O)COC(=O)c2cc(C)nc3ccccc23)c([N+](=O)[O-])c1 | 19.1 | -24.6 | . | . | . | .
COc1ccc(N2C(=O)C3CCCN3C2c2ccccc2Cl)cc1 (stereo not drawn) | 0.1 | 7.4 | 38.2 | 33.6 | 0.6 | 0.7
COc1cccc(NC(=O)CSc2nncn2N)c1 | -2.5 | 17.2 | -3.2 | 5.7 | 1 | 0.9
CC1(C)CC(=O)C=C(NCCN2CCN(C(=O)Nc3ccccc3)CC2)C1 | 12.1 | -30.9 | -9.0 | -2.5 | 1.1 | 1
CC(CN1CCN(c2ccccc2)CC1)c1ccccc1 (stereo not drawn) | -1.1 | 15.6 | 8.4 | 31.4 | 0.9 | 0.7
CCOC(=O)c1ccc(NC2c3ccccc3C(=O)N2c2cccnc2)cc1 (stereo not drawn) | 2.2 | -9.3 | 75.2* | 88.1* | 0.2 | 0.1
C=CCSc1nc(NC)c2sccc2n1 | . | . | -148.1 | 21.9 | 2.5* | 0.8
O=C(NC1CCCCC1)N(CCO)Cc1cc2cc3c(cc2[nH]c1=O)OCCO3 | -2.0 | 7.6 | 53.2* | 2.7 | 0.5 | 1
COc1ccc(NC(=O)CSc2nnc(-c3ccncc3)n2CC2CCCO2)c(OC)c1 (stereo not drawn) | 7.1 | -34.5 | 28.4 | 60.2* | 0.7 | 0.4
CCC(=O)Nc1cccc(NC(=O)c2ccc(C)c([N+](=O)[O-])c2)c1 | -5.1 | 1.4 | -19.0 | 12.6 | 1.2 | 0.9
Cn1nnc(NCc2cc(Br)ccc2OCc2cccs2)n1 | 4.2 | -14.1 | 43.9 | 37.2 | 0.6 | 0.6
Cc1ccc(C(=O)NC2CCCCCC2)cc1N1CCCC1=O | -4.5 | 4.9 | -15.5 | -16.2 | 1.2 | 1.2
Nc1ccc2oc(-c3cccs3)nc2c1 | -2.9 | 10.4 | 10.1 | 5.6 | 0.9 | 0.9
COc1ccc(N(CC(=O)N2CCC(C)CC2)S(=O)(=O)c2c(C)nn(C)c2C)cc1 | -2.2 | -16.2 | 37.3 | 74.8* | 0.6 | 0.3
COc1ccc(-c2csc(N(CCc3ccc(OC)c(OC)c3)C(=O)COc3ccccc3)n2)cc1 | 49.5 | -47.9 | 68.3* | 37.8 | 0.3 | 0.6
Cc1nn(-c2ccccc2)c2[nH]c(=O)c(CNCc3ccc4c(c3)OCO4)cc12 | -3.0 | -9.9 | -19.8 | -12.9 | 1.2 | 1.1
Cc1cc(C)cc(-n2c(SCC(=O)NCc3ccco3)nc3ccccc3c2=O)c1 | -7.6 | 5.0 | 21.6 | 3.7 | 0.8 | 1
O=C(Cn1cc(C(F)(F)F)ccc1=O)Nc1cccc(S(=O)(=O)N2CCOCC2)c1 | -3.0 | -14.9 | . | . | . | .
Cc1ccc(O)c(C2=NOC(O)(C(F)(F)C(F)F)C2)c1 (stereo not drawn) | -2.4 | -11.8 | 52.9* | 84.1* | 0.5 | 0.2
O=C(NC1CCc2ccccc21)C1CCN(S(=O)(=O)c2ccc(-n3cnnn3)cc2)CC1 (stereo not drawn) | 0.9 | -14.0 | -23.2 | -17.7 | 1.2 | 1.2
COCCn1c(C)cc(C(=O)COC(=O)c2ccc3ncsc3c2)c1C | 4.3 | -3.1 | -98.7 | 28.6 | 2* | 0.7
CN(C)c1ccc(N=Nc2ccccc2C(=O)OCC(=O)N(C)c2ccccc2)cc1 | -6.8 | 55.1 | . | . | . | .
SMILES | CD11b adhes enh | Mac1 fbg inh | CYP2C9 inhib | CYP2C19 inhib | CYP2C9 act | CYP2C19 act
Cc1ccccc1Nc1nc(N)nc(CSc2nnnn2-c2ccccc2)n1 | 3.3 | -7.4 | 82.4* | 87.6* | 0.2 | 0.1
COCCNC(=O)c1c(N)n(/N=C/c2cccs2)c2nc3ccccc3nc12 | 40.7 | -3.4 | 60.7* | 8.9 | 0.4 | 0.9
CC(C)(C)NC(=S)NCc1cccnc1 | . | . | 1.1 | 8.8 | 1 | 0.9
COc1ccc(OCCNS(=O)(=O)c2ccccc2)cc1 | -0.8 | -2.7 | 82.0* | 86.1* | 0.2 | 0.1
CCOC(=O)N1CCN(S(=O)(=O)c2c(C)cc(C)cc2C)CC1 | 6.9 | 5.2 | 50.3* | 23.1 | 0.5 | 0.8
Cc1cccc(NC(=S)NNC(=O)c2nn(C)cc2Cl)c1 | . | . | 17.7 | 60.9* | 0.8 | 0.4
CC(NC(=O)CSc1nnc(CC(=O)Nc2ccc(Cl)c(Cl)c2)n1C)c1ccccc1 (stereo not drawn) | -7.3 | -27.9 | 34.8 | 36.0 | 0.7 | 0.6
Cc1cc(=O)[nH]c(NN=C(CC(C)C)CC(C)C)n1 | 0.0 | -13.7 | . | . | . | .
COCc1[nH][nH]c(=O)c1C=Nc1ccc(Oc2ccccc2)cc1 | -1.0 | 5.5 | 29.1 | 66.1* | 0.7 | 0.3
CCCCc1cc(=O)oc2cc(C)cc(OC(C)C(=O)O)c12 (stereo not drawn) | . | . | 21.9 | -1.4 | 0.8 | 1
CC1(C)Cc2c(C#N)c(N3CCCC3)nc(-c3ccco3)c2CO1 | -1.7 | -2.0 | 90.6* | 50.6* | 0.1 | 0.5
O=C(CN(Cc1ccccc1F)S(=O)(=O)c1ccc(Cl)cc1)NCCC1=CCCCC1 | 3.8 | -3.6 | 16.3 | 7.8 | 0.8 | 0.9
Cc1c(C(=O)C(=O)N2CCCc3ccccc32)c2ccccc2n1C | -2.4 | -3.9 | . | . | . | .
O=C(Nc1ccc(F)cc1)N1CCN2C(=O)c3ccccc3C12c1ccccc1 (stereo not drawn) | -0.7 | 0.8 | 49.8 | 51.3* | 0.5 | 0.5
CC1(C)CC(=O)C2=C(C1)OC(N)=C(C#N)C2Cc1ccccc1 (stereo not drawn) | 2.4 | 7.4 | 78.9* | 97.9* | 0.2 | 0
O=C(CSc1nnc(-c2ccccc2)n1Cc1ccccc1)N1CCCC1 | 0.3 | 1.2 | -6.2 | -5.0 | 1.1 | 1.1
CC1CCN(Cc2c(C#N)c3ccccc3n2C)CC1 | -4.0 | -7.8 | 11.9 | 80.6* | 0.9 | 0.2
CC(=O)Oc1ccc(/C=N/NC(=O)C2CCCN2S(=O)(=O)c2ccc(Cl)cc2)cc1 (stereo not drawn) | -2.7 | -29.5 | 6.9 | 12.0 | 0.9 | 0.9
COc1ccc(N(CC(=O)NC2CCCCCC2)S(=O)(=O)c2c(C)nn(C)c2C)cc1 | -0.9 | -8.1 | 50.2* | 32.6 | 0.5 | 0.7
Cc1[nH]cnc1CSCCN | -1.7 | 15.2 | 73.6* | -6.4 | 0.3 | 1.1
CCOCCCNCC(=O)Nc1ccccc1N1CCOCC1 | -1.8 | 1.0 | -21.9 | 0.4 | 1.2 | 1
COc1ccc(S(=O)(=O)N(C)CC(=O)Nc2ccc(F)cc2)cc1 | 0.1 | 10.7 | -119.7 | 45.1 | 2.2* | 0.5

Assay outcomes from PubChem.
